High-throughput results (PubChem)
M4 antag: human M4 muscarinic receptor antagonists, primary screen, CHO cells, Fluo-8 calcium fluorescence. Muscarinic acetylcholine receptor M4 (Homo sapiens), P08173. inhibition, % at 3 µM. 360,000 compounds, 0.73% hits. CHO-hM4 cells, ACh EC80;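 active = inhibition above its plate's cutoff, the mean inhibition of sample wells plus 3 SD, cut at about 27% in these data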;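 also: 0% = acetylcholine EC80 with DMSO and 100% = DMSO without agonist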
Target sequence (P08173 whole entry, looked up): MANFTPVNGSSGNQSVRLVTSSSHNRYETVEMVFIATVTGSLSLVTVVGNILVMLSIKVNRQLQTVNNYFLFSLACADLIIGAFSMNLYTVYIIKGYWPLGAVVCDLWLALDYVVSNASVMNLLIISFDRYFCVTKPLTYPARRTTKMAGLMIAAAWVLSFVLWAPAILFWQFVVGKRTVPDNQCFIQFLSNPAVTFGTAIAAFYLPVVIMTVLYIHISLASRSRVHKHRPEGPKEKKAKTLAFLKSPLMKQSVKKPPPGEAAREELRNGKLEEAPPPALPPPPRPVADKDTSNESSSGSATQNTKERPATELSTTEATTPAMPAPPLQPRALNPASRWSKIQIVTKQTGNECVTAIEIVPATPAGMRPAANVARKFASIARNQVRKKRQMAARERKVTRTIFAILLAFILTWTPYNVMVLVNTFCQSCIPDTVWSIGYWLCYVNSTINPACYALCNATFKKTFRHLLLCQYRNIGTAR
M4 PAM: human M4 muscarinic receptor positive allosteric modulators, primary screen, CHO-K1 cells, Fluo-8 calcium fluorescence; Muscarinic acetylcholine receptor M4 (Homo sapiens), P08173; CHO-K1 hM4/Gqi5, ACh EC20; 0% = ACh EC20, 100% = maximal ACh; activation, % at 3 µM; 360,000 compounds, 0.4% hits;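 active = activation above its plate's cutoff, the mean activation of sample wells plus 3 SD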
M1 PAM parental: nonselective calcium activators in parental CHO-K1 cells, primary screen, counter-screen for M1 PAM project, cell-based, Fluo-8 calcium fluorescence, full deck, 1536-well | ATP EC20; 0% at ATP EC20, 100% at ATP max | 360,000 compounds, 0.02% hits | activation, % at 3 µM;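 active = activation above the run cutoff, the mean activation of all test compounds plus 3 SD, cut at about 40% in these data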;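 also: peak over basal fluorescence ratio in a 140 s read after ATP addition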
CHO-K1 Ca antag: counter-screen for M1 antagonists: effect in parental CHO-K1 cells | ATP-induced calcium, Fluo-8 fluorescence | inhibition, % at 3 µM | 360,000 compounds, 0.6% hits | AID 602250;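 active = inhibition above a per-plate cutoff, the plate's mean sample inhibition plus 3 SD, cut at about 24% in these data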;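 also: 0% = DMSO plus EC80 ATP and 100% = DMSO alone without ATP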
CHRM4 agonist: human M4 muscarinic receptor agonists, primary screen, CHO-K1 cells, Fluo-8 calcium fluorescence | Muscarinic acetylcholine receptor M4 (Homo sapiens), P08173 | CHO-K1 hM4/Gqi5; vehicle 0%, full acetylcholine response 100% | activation, % at 3 µM | 360,000 compounds, 0.14% hits;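 active = activation above the run mean over all test wells plus 3 SD, cut at about 32% in these data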;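 also: peak over basal fluorescence ratio per well then scaled between controls; 0% = DMSO wells and 100% = acetylcholine at EC100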
M1 ag parental: counter-screen for M1 agonists: effect in parental CHO-K1 cells; 360,000 compounds, 0.48% hits; AID 602248, 2012; Fluo-8 calcium fluorescence; scaled to maximal ATP response, vehicle zero; activation, % at 3 µM; in the data active = activation above about 15%;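 also: untransfected CHO-K1 host cells lacking M1 receptor as counterscreen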
* = called active by the depositor; . = no result shown. Only some compounds are listed: those with a hit (about 2% of all), similar ones and a draw of the others.

SMILES | M4 antag | M4 PAM | M1 PAM parental | CHO-K1 Ca antag | CHRM4 agonist | M1 ag parental
Cc1ccc(OCC(O)Cn2c(N3CCCCC3)nc3c2c(=O)[nH]c(=O)n3C)cc1 (stereo not drawn) | -16 | 0 | -10 | -9 | 6 | 4
COc1ccc(CN2CCCCCC2)cc1 | -9 | -3 | -22 | 25* | 1 | 0
COc1ccc(C)cc1S(=O)(=O)N(CC(=O)O)c1ccc(C)cc1 | 6 | 32* | 18 | -2 | 0 | 0
COc1ccc(-c2sc(Nc3ccccc3)n[n+]2-c2ccc(F)cc2)cc1Br | 10 | 14 | -1 | -7 | 1 | 0
O=C(NNS(=O)(=O)c1ccc2ccccc2c1)C1CCN(Cc2ccccc2)CC1 | 41* | -23 | 2 | 2 | 2 | 1
O=C(NCCO)c1ccc(Oc2ccc(C(F)(F)F)cc2[N+](=O)[O-])cc1 | -7 | 9 | 17 | 2 | 3 | 0
C=C1C(=O)[C@]23C[C@H]1CCC2[C@@]1(C)C(C[C@@H]3O)[C@](C)(C(=O)O)C[C@H](O)[C@@H]1O (stereo partly drawn) | -4 | 0 | 14 | 4 | 0 | 1
C[C@H](CO)N1C[C@H](C)[C@@H](CN(C)S(=O)(=O)c2cccs2)Oc2ccc(NC(=O)CCC(F)(F)F)cc2C1=O | 29* | -6 | 9 | -7 | -1 | 0
Cc1csc(=O)n1CCC(=O)OCC(=O)c1c(N)n(CC(C)C)c(=O)n(C)c1=O | 0 | -4 | 4 | 3 | 14 | 10
Cc1cc(Cl)ccc1NC(=S)NCc1ccc(Cl)cc1 | 4 | -12 | -3 | 21 | 10 | 8
CC(CCCN(C)C)C(Cc1ccccc1)c1ccccc1 (stereo not drawn) | 29* | -17 | 24 | -12 | 10 | 5
c1ccc(Cn2nnc3c(N4CCCC4)ncnc32)cc1 | -6 | 21* | -3 | -1 | 4 | 0
CC(C)c1cc(N2CCC(=O)NC2=O)cc(C(=O)O)c1O | 13 | -6 | 4 | 14 | 0 | 18*
CC(=O)Nc1ccc2c(c1)Cc1cc(N3C(=O)C=CC3=O)ccc1-2 | 33* | -7 | -12 | 10 | 5 | 0
COc1ccc(CN(C)C(=O)C(Cc2ccccc2)NC(=O)c2ccccc2)c(OC)c1OC (stereo not drawn) | 10 | -12 | -9 | 12 | 14 | 6
O=C(/C=C/c1ccc(O)cc1)OCc1occc(=O)c1O[C@@H]1OC(CO)[C@@H](O)[C@H](O)[C@@H]1O (stereo partly drawn) | 2 | 6 | 16 | -15 | 1 | 1
O=C(O)c1ccc(Nc2cc(Cl)c3nonc3c2[N+](=O)[O-])cc1 | -6 | 3 | -2 | 9 | 1 | 0
COc1ccccc1C1C(C#N)=C(N)Oc2cc(C)n(Cc3ccccn3)c(=O)c21 (stereo not drawn) | 4 | 5 | -4 | 16 | 0 | 0
CC1CC(=O)C2=C(C1)Nc1ncnn1C2c1ccccc1 (stereo not drawn) | 10 | -3 | -1 | 28* | -1 | 0
Cc1ccc(/C=N/n2c(-c3ccccc3)n[nH]c2=S)cc1 | 5 | -6 | -22 | 22 | -2 | 0
COc1ccc(CNC(=O)Cc2nn(C)c(=O)c3ccccc23)cc1 | 18 | 2 | -6 | 24* | 13 | 11
Nc1ccc2cc3[nH]c4cc(N)ccc4c3nc2c1 | 32* | -4 | -14 | 57* | 21 | 33*
CC(C)(C)C(c1nc2ccccc2[nH]1)n1c(-c2ccco2)nc2ccccc21 (stereo not drawn) | -6 | 5 | . | . | 1 | .
Cc1ccc(Cl)cc1NC(=O)c1ccc(CSc2nnnn2C)cc1 | 7 | 5 | -5 | 26* | 2 | 1
COc1ccc(C=O)cc1COc1ccccc1F | -4 | 21* | -5 | 5 | 0 | 0
SMILES | M4 antag | M4 PAM | M1 PAM parental | CHO-K1 Ca antag | CHRM4 agonist | M1 ag parental
O=C(COc1ccccc1)Nc1cccc(-c2nc3cc4ccccc4cc3[nH]2)c1 | 30* | -22 | -12 | 14 | 14 | 5
CC(C)c1ccc(NC(=O)C2C3C=CC4(O3)C2C(=O)N(CCN2CCOCC2)C4C(=O)NC2CCCCC2)cc1 (stereo not drawn) | 4 | 0 | 13 | -19 | 0 | 0
CCCOc1ccccc1N1C(=O)CC(N(O)c2ccccc2)C1=O (stereo not drawn) | -7 | -8 | 17 | -7 | 6 | 4
CC(C)NC(=O)C(Sc1ccccc1)c1ccccc1 (stereo not drawn) | 2 | 8 | -8 | 24* | 0 | 0
NS(=O)(=O)c1ccc(CCNCc2cc(Cl)ccc2OCc2ccccc2)cc1 | 6 | -10 | 5 | 3 | 14 | 7
CCOC(=O)c1ccc(NC(=O)c2nc[nH]c2C(=O)N(CC)CC)cc1 | -5 | 22* | 25 | -20 | 2 | 0
CCCCC(=O)N1CCN(c2nc3ccc(Cl)cc3s2)CC1 | 2 | 23* | 9 | 3 | 15 | 11
Cc1cccc(C(=O)O/N=C(\N)c2cccc([N+](=O)[O-])c2)c1 | 11 | 9 | -6 | 4 | 0 | 0
Cc1cc(OCC(=O)Nc2ccncc2)ccc1Cl | 3 | -8 | -19 | 35* | 12 | 10
CC1=NN(C(=S)Nc2ccccc2)C(c2ccccc2)C1 (stereo not drawn) | 4 | -2 | -10 | 15 | 1 | 1
CCCCCc1ccc(-c2cn(CN3C(=O)c4ccccc4C3=O)nn2)cc1 | 0 | 5 | -17 | 15 | 2 | 0
Cc1ccc(S(=O)(=O)NN=CC2(c3ccccc3)CC2)cc1 | -11 | 9 | 42* | -5 | -1 | 0
O=C(NCC1CCCO1)C1CCN(C2CCN(C(=O)CC3CCCC3)CC2)CC1 (stereo not drawn) | 9 | -5 | -19 | 27* | 1 | 0
CCCCNc1c(-c2ccc(-c3ccc(C(C)=O)cc3)c(OC)c2)nc2cc(C)ccn12 | 25 | -13 | -13 | 4 | 7 | 0
c1ccc(Cn2c(NCc3ccco3)nc3ccccc32)cc1 | 2 | 2 | -3 | 25* | 2 | 1
Cc1ncc(CN2CCCC(C(=O)Nc3ccc(-c4cccc(F)c4)cc3)C2)n1C (stereo not drawn) | 33* | -16 | 1 | 2 | 7 | 5
CSc1ccc(CCNC(=O)C2CCCN(S(=O)(=O)N3CCOCC3)C2)cc1 (stereo not drawn) | -3 | -6 | 16 | -11 | 12 | 4
COC(=O)c1ccc(OCC2c3cc(OC)c(OC)cc3CCN2C(C)=O)cc1 (stereo not drawn) | 13 | -18 | 8 | -2 | 17 | 6
CCOC(=O)c1ccc(NC(=S)N2CCN(Cc3ccccc3)CC2)cc1 | 3 | -1 | -7 | 3 | 2 | 0
